Screening data (PubChem)
HCV inh – blocks hepatitis C virus. Huh7.5.1 HCVcc-Cre infection, luciferase reporter, 44 h. Potency, µM (titrated, usually from 41.8 µM), inactives show top-dose activity change, negative = inhibition, usual class: inhibitors. 340,000 tested, 3.4% active; further: potency means the concentration at half of the fitted maximal effect; on the % scale 0 is the no-effect control and ±100 the full control effect
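Compounds are dispensed onto cells plated 4 h earlier at 1,000 per well, with HCVcc-Cre virus (about 0.5 moi) added next. Following 44 h of culture, luminescent signal is measured for 15 sec after 15 min with substrate at room temperature.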
Pf growth 48h – inhibits P. falciparum growth in the first generation, 48 h. P. falciparum luciferase growth in erythrocytes, 48 h. Potency, µM (series often up to 28.7 µM), for the others: at the top dose activity change, negative = inhibition, actives largely listed as inhibitors. 310,000 tested, 5.9% active. AID 504832; further: potency means the concentration at half of the fitted maximal effect; on the % scale 0 is the no-effect control and ±100 the full control effect
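Luminescence readout; reporter = integrated firefly luciferase in P. falciparum. RBC culture at 2% hematocrit, 0.1% parasitemia final, 37 C/5% CO2; decreased signal taken as growth inhibition.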
Pf growth 96h – inhibits malaria parasite growth, 96 h; Potency, µM (series often up to 28.7 µM), inactives show at the highest dose activity change, negative = inhibition, usual class: inhibitors; 320,000 tested, 6.9% active; P. falciparum luciferase reporter growth, 96 h; further: potency means the concentration at half of the fitted maximal effect; on the % scale 0 is the no-effect control and ±100 the full control effect
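Luminescence readout: decreased luciferase signal marks inhibited growth of reporter-expressing P. falciparum in infected red cells (2% hematocrit, 0.05% parasitemia final), exposed to compound two generations (96 h, 37 C, 5% CO2).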
AMA1-RON2 inh – disrupts binding of P. falciparum AMA1 to RON2; AlphaScreen AMA1-biotinylated RON2 peptide binding; Potency, µM (top dose mostly 58.2 µM), for the others: at the top dose activity change, negative = inhibition, most hits filed as inhibitors; 360,000 tested, 0.2% active;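 further: potency means the concentration at half of the fitted maximal effect; 0% = vehicle wells and -100% = peptide control; nearly all actives have a fitted effect of over 45% in size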
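AMA1 (3D7) with his tag at 25 nM final met compounds first, then biotinylated RON2 peptide at 25 nM; detection used donor plus acceptor beads, 10 µg/mL apiece, read by AlphaScreen after 30 min at room temperature.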
Cycloheximide cs – counter-screen for Shiga toxin inhibitors: cycloheximide protein synthesis inhibition | AID 2314 | cell reporter, cycloheximide protein synthesis inhibition counterscreen | max response, % | 300,000 tested, 12% active; in the data active means max response mostly above about 13%, no sharp cut-off; inactive means mostly below about 14%; further: read at 38.3 µM for the half of the compounds with a filed dose; 0% is about no effect
Shiga toxin inh – blocks Shiga toxin action in Vero cells | inhibition, % at 38.7 µM | Vero cells, Shiga toxin protein synthesis inhibition reporter | AID 2315 | 290,000 tested, 9.2% active; in the data active means inhibition mostly above about 28%, no sharp cut-off; inactive means mostly below about 43%; further: 0% is about no effect
* hit, by the source's call; u = inconclusive; x = no result shown. Sampled rows, rich in hits. Any-hit rate of the full collection: about 21%. Unless noted, the call rests on the fitted dose curve; in most records, active means well fitted curve in the direction sought with a large enough effect; inconclusive means small, poorly fitted or top-dose-only effect, or another doubt; inactive means no such curve, though single readings can be large; an effect the other way counts as inactive or inconclusive.

SMILES	HCV inh	Pf growth 48h	Pf growth 96h	AMA1-RON2 inh	Cycloheximide cs	Shiga toxin inh
CCN(c1ccccc1)c1ncnc2c1cnn2-c1ccccc1	-20%	x	102%	-6%	26*	65*
CCC(C)NC(=O)c1ccccc1NC(=O)/C(=C/c1ccc(OC)cc1)c1ccccc1 (stereo unspecified)	20%	u	12µM*	7%	-3	-5
O=P(O)(O)c1ccccc1OCCOCCOCCOCCOc1ccccc1P(=O)(O)O	6%	123%	-26%	2%	42*	47
Cc1cc(=O)oc2c3c(cc(OCC(=O)NCCC(=O)O)c12)OC(C)(C)CC3	16%	12%	0%	0%	-2	1
C(=N\N1CCN(Cc2ccccc2)CC1)/c1cccs1	-5%	38%	39%	-16%	41*	45*
O=C(NCCN1C(=O)S/C(=C\c2cccc(Cl)c2Cl)C1=O)C1=COCCO1	u	-18%	-18%	-4%	-6	-5
CC1(C(=O)NS(=O)(=O)C2CC2)CCCN(C(=O)c2ccc3ccccc3c2)C1 (stereo unspecified)	x	x	x	2%	x	x
Cc1ccc(N=C2N=C(N)c3ccccc32)cc1C	u	x	x	-21%	x	x
CC(C)(C)SCCNC(=O)c1ccccc1	-4%	x	49%	7%	37*	37
O=C(COC(=O)CSc1ccc(F)cc1)NC1CCCCCC1	1%	4%	3%	-2%	x	x
CC(NCc1ccc2c(c1)OCO2)C(=O)NC1CCCCC1 (stereo unspecified)	5%	8%	u	5%	-1	-6
O=C(Cc1ccc(S(=O)(=O)N2CCOCC2)s1)OCc1ccc(Cl)cc1	7%	u	u	-6%	x	x
CN(CC(=O)Nc1cccc(F)c1)C(=O)c1ccc(C(=O)c2ccccc2)cc1	u	u	9.3µM*	-22%	x	x
CNC(=O)COC(=O)c1ccccc1Nc1ccccc1	9%	0%	18%	0%	17*	118*
Cc1cc[n+]2n1CC(O)C2 (stereo unspecified)	7%	-3%	12%	25%	-2	-10
CC/C(=N\NC(=S)Nc1ccccc1)c1c(O)[nH]c(=O)[nH]c1=O	17%	25%	u	10%	29*	32*
COc1ccccc1-n1ccnc(SCC(=O)NCc2ccccc2)c1=O	-6%	-6%	13%	12%	x	x
O=C(O)C1CCN(S(=O)(=O)c2ccc3[nH]ccc3c2)CC1	x	x	x	-2%	x	x
Cc1[nH]c2ccccc2c1C(=O)CSC(=S)N(C)C1CCCCC1	-9%	u	-79%	-7%	15	41
CCOC(=O)Cc1c(C)nc2c(-c3ccccc3)c(C)[nH]n2c1=O	x	2%	u	11%	-1	-15
Cc1ccc(S(=O)(=O)N(C)C)cc1NC(=O)c1cc(S(=O)(=O)N2CCCCC2)ccc1N1CCOCC1	u	-19%	u	0%	x	x
O=C(c1ccc(-c2nc3ccccc3s2)o1)N1CCN(c2ccccc2O)CC1	u	u	5.2µM*	-30%	37*	45
CCOc1ccccc1NC(=O)c1ccc(NC(=O)c2ccco2)cc1	10µM*	2.9µM*	-22%	-7%	13*	51
[O-][n+]1cccc(CO)c1	x	6%	9%	x	x	x
O=C(c1cccs1)N1CCCN(c2ncnc3scc(-c4ccccc4)c23)CC1	u	5.9µM*	10µM*	-7%	-1	12
SMILES	HCV inh	Pf growth 48h	Pf growth 96h	AMA1-RON2 inh	Cycloheximide cs	Shiga toxin inh
COc1ccc(C(=O)NN/C(C)=C/C(=O)c2ccccc2)cc1	-21%	u	u	68%	11*	62
NC(=O)c1nsc(C(=O)N(CCc2ccccc2)C(C(=O)NC2CCCC2)c2ccco2)c1N (stereo unspecified)	-6%	u	10µM*	-3%	1	-6
CCc1nnc(SCCSc2nnc(CC)n2N)n1N	-17%	28%	141%	-4%	2	-13
O=C(COc1ccc(C(=S)N2CCOCC2)cc1Cl)Nc1ccccc1Cl	4%	29%	13%	6%	19*	52*
NS(=O)(=O)c1ccc(CCNCc2ccccc2OCc2ccc(Cl)cc2)cc1	13µM*	10µM*	u	0%	-5	x
COc1cc(C2(C)SCCCS2)cc(OC)c1OC	x	x	x	-6%	x	x
O=c1cc(-c2ccccc2)nc2cc(-c3ccco3)[nH]n12	14%	6%	u	-6%	18*	44
CCOC1=C2[C@H](c3ccc(CC)cc3)N(S(=O)(=O)c3ccc(C)cc3)C[C@H]2C(C#N)(C#N)C(C#N)(C#N)C1	x	x	x	29%	x	x
CC(C)[C@H](CO)NC(=O)[C@H]1O[C@@H](n2ccc(=O)[nH]c2=O)[C@H](O)[C@@H]1O	x	x	x	1%	x	x
NC(=O)c1ccc(NC(=O)COc2cccc3ccccc23)cc1	-1%	26%	4%	8%	-2	-13
CCOC(=O)N1CCN(C(=O)/C=C/c2ccc(OC)c(OC)c2)CC1	10%	-8%	u	0%	1	-10
O=C1C2C(c3ccccc3)(C(=O)N1c1ccc(Cl)cc1)C2(c1ccccc1)c1ccccc1 (stereo unspecified)	u	4.1µM*	u	-9%	-3	10
Cc1nn(-c2ccc(NC(=O)c3ccncc3)cc2)c(C)c1Cl	3.2µM*	-9%	-40%	-11%	-1	-2
O=C(COC(=O)Cn1cc(C(F)(F)F)ccc1=O)Nc1ccccc1	20%	15%	17%	17%	x	x
Cc1ccccc1NC(=O)NCCCN1CCN(C)CC1	12%	8%	u	-17%	7	3
CC(C)C(NC(=O)c1ccccc1)C(=O)OCC(=O)N1CCN(c2ccccc2)CC1 (stereo unspecified)	-9%	u	u	-15%	x	x
CC(C)CNC(=S)N1CCN(c2nc(-c3ccc(Cl)cc3)cs2)CC1	11µM*	-8%	10µM*	10%	4	-5
Cc1ccc(OCc2ccc(C(=O)NN)o2)c([N+](=O)[O-])c1	3%	-15%	u	45%	37*	36
COc1cccc(NC(=O)CCNC(=O)N2CC(=O)Nc3ccccc32)c1	14%	6%	u	7%	-1	0
Cn1c(CN2CCN(C(=O)c3ccccc3)CC2)nc2cc([N+](=O)[O-])ccc21	u	20%	-3%	-1%	19*	46*
CCCCC1(C)NC(=O)c2c(C)sc(C(=O)OCC)c2N1 (stereo unspecified)	u	u	8.3µM*	21%	-4	-2
O=c1[nH]c(=S)n(CCC2=CCCCC2)c(O)c1C=NCc1cccnc1	14%	2%	x	x	-8	-19
CCOC(=O)c1c(C)[nH]c(C(=O)N2CCN(c3ccc(OC)cc3)CC2)c1C	-22%	-4%	3%	-18%	8	8
